In the supplement of paper PMC13380429:
A number with no mark means an inactive call.

System: Vero E6 infected with SARS-CoV-2
Assay: inhibition of SARS-CoV-2 cytopathic effect; higher = more antiviral protection, active = above 15
Conditions: 48 h

SMILES	inhibition of SARS-CoV-2 cytopathic effect (1 nM) [%]	inhibition of SARS-CoV-2 cytopathic effect (8.33 nM) [%]	inhibition of SARS-CoV-2 cytopathic effect (100 nM) [%]	inhibition of SARS-CoV-2 cytopathic effect (833.33 nM) [%]	inhibition of SARS-CoV-2 cytopathic effect (10000 nM)
CCN(c1ccccc1)c1cc(=NC)n(C)c(C)n1	-6.18	-5.43	-5.42	-2.51	-0.53%
Clc1ccc(N2CCN(Cc3c[nH]c4ncccc34)CC2)cc1	-0.1	-0.31	-2.94	1.1	-3.38%
C[S+](C)CC[C@H](N)C(=O)O [cabagin]	-1.01	-0.84	-0.11	0.92	0.96%
CCOP(=S)(OCC)Oc1nc(Cl)c(Cl)cc1Cl [chlorpyrifos]	0.53	2.45	-0.67	0.54	-4.79%
O=C(Nc1cnccc1Cl)N1CCN(Cc2ccc3c(c2)OC(F)(F)O3)CC1	1.58	-1.35	1.93	0.76	0.7%
O=C1Cc2c([nH]c3ccc(Br)cc23)-c2ccccc2N1 [kenpaullone]	-1.82	-2.19	0.37	0.56	12%
Oc1ccc(C2CNCCc3c2cc(O)c(O)c3Cl)cc1 (stereo not given) [fenoldopam]	5.49	1.3	4.35	0.98	-5.61%
CCc1cccc(CC)c1NC(=O)CN(CC(=O)O)CC(=O)O [etifenin]	-0.66	1.39	0.25	0.46	3.26%
CCCn1c(=O)[nH]c2nc(-c3ccc(S(=O)(=O)N4CCN(c5ccc(Cl)cc5)CC4)cc3)[nH]c2c1=O	-0.12	0.44	-0.16	1.71	1.22%
CC(C)CC(=O)Nc1n[nH]c2c1CN(C(=O)C1CCN(C)CC1)C2(C)C	0.53	-0.22	0.24	0.59	1.78%
Cc1cc(-c2nc3cc(F)ccc3s2)ccc1NC(=O)[C@@H](N)CCCCN [phortress]	-1.03	-0.88	-0.54	-2.21	-5.43%
c1cc2c3c(c1)c1c(n3CCNC2)CCCC1	-1.27	-0.02	0.6	0.21	-0.08%
Cc1oc(=O)oc1COC(=O)C1=C([C@H]2CCCO2)S[C@@H]2[C@@H]([C@@H](C)O)C(=O)N12 [faropenem-medoxomil]	2.73	-1.09	-0.59	2.96	1.04%
CC(=O)c1ccc(S(=O)(=O)NC(=O)NC2CCCCC2)cc1 [acetohexamide]	-0.51	-0.35	-0.58	0.37	-0.22%
C=C1C(=O)O[C@@H]2[C@H]3C(C)=CC[C@@]34O[C@@]4(C)CC[C@@H]12 [arglabin]	-2.02	1.39	-0.31	-1.74	29.2% (active)
COC(=O)N[C@H](C(=O)N1CCC[C@H]1c1nc(-c2ccc3c(c2)O[C@@H](c2ccccc2)n2c-3cc3cc(-c4c[nH]c([C@@H]5CCCN5C(=O)[C@@H](NC(=O)OC)C(C)C)n4)ccc32)c[nH]1)C(C)C [elbasvir]	1.03	1.52	0.09	-1.19	-4.27%
COc1cc2c(cc1OCCCN1CCCC1)N=C(N)C21CCC1	-1.51	0.76	0.57	1.84	1.55%
NCC(CS(=O)(=O)O)c1ccc(Cl)cc1 (stereo not given) [saclofen]	0.43	0.42	-1.16	4.89	1.7%
Cc1cc(N)c2ccccc2[n+]1CCCCCCCCCC[n+]1c(C)cc(N)c2ccccc21 [dequalinium]	1.5	2.58	-2.33	-2.88	-3.48%
C#Cc1cccc(Nc2ncnc3cc(OCCOC)c(OCCO)cc23)c1	2.26	-0.66	-2.61	-4.18	-8.66%

SMILES	inhibition of SARS-CoV-2 cytopathic effect (1 nM) [%]	inhibition of SARS-CoV-2 cytopathic effect (8.33 nM) [%]	inhibition of SARS-CoV-2 cytopathic effect (100 nM) [%]	inhibition of SARS-CoV-2 cytopathic effect (833.33 nM) [%]	inhibition of SARS-CoV-2 cytopathic effect (10000 nM)
O=C(O)c1ccc(OCCn2ccnc2)cc1 [dazoxiben]	1.06	2.92	3.5	-0.21	-0.65%
C1=C2CCCN[C@H]2[C@@H]2C[C@H]1[C@H]1CCCCN1C2 [aloperine]	-0.36	2.25	-0.38	0.5	-1.11%
COP(=O)(OC)OC(c1ccc(Cl)cc1)P(=O)(OC)OC (stereo not given) [mifobate]	-4.41	-10.9	-3.08	-2.04	-5%
C[C@]12CCC(=O)C(O)=C1CC[C@@H]1[C@@H]2CC[C@]2(C)C(=O)CC[C@@H]12 [formestane]	-6.07	-1.52	4.22	6.78	-1.65%
COc1nc(N)nc2c1ncn2[C@@H]1O[C@H](CO)[C@@H](O)[C@@H]1O [nelarabine]	-1.29	-1.48	-0.71	-0.9	1.12%
CC(C)=CCC[C@](C)(O[C@@H]1O[C@H](CO)[C@@H](O)[C@H](O)[C@H]1O)[C@H]1CC[C@]2(C)[C@@H]1[C@H](O)C[C@@H]1[C@@]3(C)CC[C@H](O[C@@H]4O[C@H](CO)[C@@H](O)[C@H](O)[C@H]4O[C@@H]4O[C@H](CO)[C@@H](O)[C@H](O)[C@H]4O)C(C)(C)[C@@H]3CC[C@]12C [ginsenoside-RD]	-2.36	-1	2.51	0.27	0.18%
CNc1ncnc2c1ncn2[C@@H]1O[C@H](CO)[C@@H](O)[C@H]1O [N6-methyladenosine]	1.25	1.97	-1.29	0.63	2.03%
CCCCCCNC(=O)n1cc(F)c(=O)[nH]c1=O [Carmofur]	-1.95	0.48	2.25	1.65	-0.73%
CC(C)NCC(O)COc1cccc2ccccc12 (stereo not given) [propranolol]	0.19	1.94	-0.637	-0.01	-2.77%
O=C(NCCCCN1CCN(c2cccc(Cl)c2Cl)CC1)c1ccc2c(c1)Cc1ccccc1-2	0.39	2.85	-2.31	-1.17	-3.44%
CC(C(=O)O)c1ccc2c(c1)Cc1ccccc1-2 (stereo not given) [cicloprofen]	1	0.42	2.68	1.95	4.16%
O=C(Nc1ccc(OC(F)(F)F)cc1)c1sccc1NCc1ccnc2ccccc12	-2.32	3.56	4.81	4.77	5.44%
CC(=O)O[C@H]1Cc2ccccc2N(C(N)=O)c2ccccc21 [eslicarbazepine-acetate]	3.04	-0.54	1.48	0.03	1.45%
O=C(O)CCCCC(CCSCc1ccccc1)SCc1ccccc1 (stereo not given)	1.25	1.84	3.04	0.34	-0.88%
Nc1ncnc(Nc2ccc(Cl)cc2)n1 [chlorazanil]	0.82	-0.51	-1.09	-1.03	-2.14%
N[C@@H](CCC(=O)N[C@@H](CSN=O)C(=O)NCC(=O)O)C(=O)O [S-nitrosoglutathione]	0.29	0.8	-1.28	-3.1	-0.66%
O=c1[nH]c(=O)n([C@H]2C[C@H](O)[C@@H](CO)O2)cc1F [floxuridine]	1.42	1.34	-1.95	-2.04	-4.05%
Cn1c(=O)cc(N2CCC[C@@H](N)C2)n(Cc2cc(F)ccc2C#N)c1=O [trelagliptin]	-1.51	0.34	1.49	-0.45	3.01%
Cc1noc(-c2ccc(-c3ccc(CC(=O)O)cc3)cc2)c1NC(=O)O[C@H](C)c1ccccc1	0.92	0.35	-2.41	-3.36	-4.34%
